Rows were chosen to be rich in hits. Some 12% of all compounds tested hit in one or more screens of this group.
BAZ2B inh – qHTS Assay for Inhibitors of BAZ2B; Bromodomain adjacent to zinc finger domain protein 2B (Homo sapiens), Q9UIF8; AlphaScreen BAZ2B-H3K14Ac peptide displacement; AID 504333, 2011; actives 4.4% (n = 360,000); Potency, µM (series often up to 114 µM), most hits filed as inhibitors; further: nearly all actives have a fitted effect of over 60% in size
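Complex of BAZ2B and biotin-H3K14Ac (50 nM apiece) forms over 30 min at RT, then faces library compounds up to 110 uM for another 30 min; AlphaScreen beads added, 20 min dark incubation, luminescence read.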
Sfp PPTase inh – qHTS Assay for Inhibitors of Bacillus subtilis Sfp phosphopantetheinyl transferase (PPTase); actives 3.5% (n = 310,000); Biochemical Sfp PPTase activity, qHTS; 4'-phosphopantetheinyl transferase ffp (Bacillus subtilis), Q9F4F7; Potency, µM, actives largely listed as inhibitors; AID 1490, 2009;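 further: the enzyme is Sfp with the accession as filed and its product quenches rhodamine fluorescence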
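Step 1, compound plus 15 nM Sfp-PPTase, 15 min, room temperature. Step 2, add rhodamine-CoA (5 uM) and BHQ-2-YbbR (12.5 uM). Step 3, read 525/598 nm fluorescence at 0 and 30 min.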
JMJD2A Tudor inh – qHTS Assay for Inhibitors of JMJD2A-Tudor Domain; Potency, µM (titrated, usually from 114 µM), most hits filed as inhibitors; AlphaScreen JMJD2A-Tudor / H3K4me3 peptide binding; actives 4.4% (n = 390,000); Lysine-specific demethylase 4A (Homo sapiens), O75164; further: nearly all actives have a fitted effect of over 50% in size
G9a inh – qHTS Assay for Inhibitors of Histone Lysine Methyltransferase G9a; G9a H3K9 monomethylation, AlphaScreen, 2 h; AID 504332, 2011; actives 8.8% (n = 350,000); Potency, µM (highest dose often 102 µM), most hits filed as inhibitors; further: nearly all actives have a fitted effect of over 75% in size
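AlphaScreen detection with an anti-monomethyl H3K9 antibody quantified product after a 2 h room-temperature reaction containing 500 nM biotinylated H3K9 peptide, 20 µM SAM and 20 nM enzyme, which had been preincubated 15 min with compound.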
L3MBTL1 inh – qHTS Assay for the Inhibitors of L3MBTL1; AlphaScreen L3MBTL1–H3K9me1 peptide binding; Potency, µM (top dose mostly 57.1 µM), hits mostly inhibitors; actives 0.66% (n = 230,000); AID 485360, 2010; further: nearly all actives have a fitted effect of over 60% in size
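Displacement of a biotinylated histone H3(1-15) peptide monomethylated at Lys9 (75 nM) from L3MBTL1 (50 nM) was measured by AlphaScreen after a 30 min room-temperature compound incubation; cefsulodin titration served as intraplate control.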
HP1b chromo inh – HTS for Inhibitors of HP1-beta Chromodomain Interactions with Methylated Histone Tails; Chromobox protein homolog 1 (Homo sapiens), P83916; AlphaScreen HP1-beta / biotin-H3K9me3 peptide binding; Potency, µM (top dose mostly 114 µM), usual class: inhibitors; actives 0.56% (n = 390,000); AID 540317, 2011; further: nearly all actives have a fitted effect of over 70% in size
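Compound inhibition of the preformed complex between 50 nM HP1-beta and 50 nM biotinylated H3K9me3 peptide was read by AlphaScreen. Buffer was PBS pH 7.4 with 0.01% Tween-20. Incubations ran 30 min at room temperature, with 10 ug/mL donor/acceptor beads.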
Of the large screens only hits and unclear results are named; the others gave an inactive call; ! = not active in a repeat. The call rests on the fitted dose curve; in most records, active means well fitted curve in the direction sought with a large enough effect; inconclusive means small, poorly fitted or top-dose-only effect, or another doubt; inactive means no such curve, though single readings can be large; an effect the other way counts as inactive or inconclusive.

CCN(C(=O)CN1CCc2ccccc21)c1c(N)n(Cc2ccccc2)c(=O)[nH]c1=O	G9a inh 28µM
COc1cccc(N/N=C/c2cccc(Br)c2O)c1	BAZ2B inh inconclusive, G9a inh 2.24µM, HP1b chromo inh inconclusive
CN(C)S(=O)(=O)c1ccc(C(=O)Nc2nnc(-c3cccs3)o2)cc1	BAZ2B inh inconclusive, JMJD2A Tudor inh 79µM
CC(C)(CO)NCc1ccc(Br)cc1	JMJD2A Tudor inh 7.94µM
CC(C)CC(=O)Nc1cccc(-c2cn3cccnc3n2)c1	none (no result: Sfp PPTase inh, L3MBTL1 inh)
COCCNc1ncnc2ccc(-c3ccoc3)cc12	none (no result: BAZ2B inh, JMJD2A Tudor inh, L3MBTL1 inh, HP1b chromo inh)
Cc1c(C)c2cc(Cl)c(O)c(CN(C)C)c2oc1=O	JMJD2A Tudor inh 18µM
O=C(O)/C=C/C(=O)Nc1cccc(C(F)(F)F)c1	G9a inh inconclusive
CCN(CC)c1ccc(NC(=O)COc2ccc(-n3cnnn3)cc2)cc1	JMJD2A Tudor inh 50µM, HP1b chromo inh inconclusive (no result: BAZ2B inh, Sfp PPTase inh, G9a inh)
Cc1ccc(C(=O)Nc2ccc(-c3cn4cccnc4n3)cc2)cc1C	none (no result: Sfp PPTase inh, L3MBTL1 inh)
CC(=O)c1cccc(S(=O)(=O)Nc2cccnc2)c1	G9a inh 45µM (no result: L3MBTL1 inh)
CC(C)CCN1C(=O)c2ccc(C(=O)Nc3cc(C(=O)O)cc(C(=O)O)c3)cc2C1=O	none
Cc1c(C(=O)Nc2nc(-c3ccc(F)cc3)ns2)oc2ccc(Cl)cc12	G9a inh inconclusive (no result: Sfp PPTase inh, L3MBTL1 inh)
CC(=O)/C(=N/Nc1ccccc1[N+](=O)[O-])N1CCCc2ccccc21	BAZ2B inh 5.6µM, JMJD2A Tudor inh 11µM, G9a inh 5µM, L3MBTL1 inh inconclusive, HP1b chromo inh 7.9µM
Cc1cc(-c2ccccc2)cc(=O)[nH]1	none (no result: BAZ2B inh, Sfp PPTase inh, G9a inh, L3MBTL1 inh)
COc1ccc(NC(=O)CSc2ccc(F)cc2)cc1S(=O)(=O)N1CCCCC1	none
C=CCN1c2ccccc2[C@]23C[C@@H](C(=O)OC)N(S(=O)(=O)c4ccc(C)cc4)C2=NC(C(=O)OC)=C(C(=O)OC)[C@H]13	none (no result: BAZ2B inh, JMJD2A Tudor inh, G9a inh, L3MBTL1 inh, HP1b chromo inh)
Cc1ccc(CN(Cc2cccn2-c2nnc(N3CCCC3=O)s2)C(=O)Nc2ccc(F)cc2)cc1	none (no result: Sfp PPTase inh, L3MBTL1 inh)
CN(C)CCN(C(=O)/C=C/c1cccs1)c1nc2c(F)cc(F)cc2s1	BAZ2B inh inconclusive, JMJD2A Tudor inh 39.8µM, G9a inh inconclusive, HP1b chromo inh inconclusive
CC(C)(C)NC(=O)Cn1c(SCC(N)=O)nc2ccccc21	JMJD2A Tudor inh 20µM
COc1ccc(CC(=O)N(Cc2nc(-c3ccc(C)cc3)no2)C(C)C)cc1	none (no result: Sfp PPTase inh, L3MBTL1 inh)
O=C(CNC(=O)C1CCCCC1)OCC(=O)c1ccccc1	none (no result: BAZ2B inh, Sfp PPTase inh, G9a inh, L3MBTL1 inh)
Cc1ccc(NC(=O)Cc2c[nH]c3ccccc23)cc1S(=O)(=O)N1CCCCCC1	G9a inh 25µM
Cc1ccc(C)c(NC(=O)Cn2ncc3c(C)n(Cc4ccc(F)cc4)c(C)c3c2=O)c1	none (no result: Sfp PPTase inh, L3MBTL1 inh)
O=[N+]([O-])c1ccc2c3n([n+]([O-])c2c1)CCN=C3c1ccc(Cl)cc1	BAZ2B inh 50.1µM, JMJD2A Tudor inh inconclusive (no result: Sfp PPTase inh)
CCCn1nnc(NC(=S)NC(=O)Cc2ccccc2)n1	G9a inh 31.6µM
CC1CCC(C(C)C)C(OCC(O)C[N+]2(C)CCCCC2)C1 (configuration not stated)	G9a inh 50µM, HP1b chromo inh inconclusive

From PubChem
